About 7,900 targets were measured; listed, in parts, are those with a hit and a random draw of the rest. About 0.6% of all pairs of compound and target were hits.
Columns and labels:
Assay in all cases: log2 fold change, soluble protein after heating vs DMSO (PISA); higher = thermal stabilisation; K562 cells, 10 uM, 30 min; active = over 0.2 and 3.5 SD of the protein, either way, in both replicates (recomputed)
[1] = compound: CC[C@@H]1C(=O)N(C)c2cnc(Nc3ccc(C(=O)NC4CCN(C)CC4)cc3OC)nc2N1C1CCCC1
How it was run: (§1)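 For each measurement, 10 μM compound was applied for 30 min to K562 cells at 2×10^6 cells/mL. Aliquots were heated for 3 min across 48°C-58°C, pooled, and extracted in PBS with 0.5% NP-40 at 4°C; the supernatant after 21,000xg for 90 min was soluble protein. This was quantified by TMTpro 16plex LC-MS/MS with channel sums equalised, and thermal stability was reported relative to control samples from duplicates, on a log2 fold-change scale.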

[2] = compound: CC[C@@H]1C(=O)N(C)c2cnc(Nc3ccc(C(=O)N[C@H]4CC[C@H](N5CCN(CC6CC6)CC5)CC4)cc3OC)nc2N1C(C)C [volasertib]
How it was run: as §1

[3] = compound: CC[C@H](C)N1C=C(C2=C(C=C(C=C21)C3=CN=C(C=C3)N4CCNCC4)C(=O)NCC5=C(C=C(NC5=O)C)C)C
How it was run: as §1

[4] = compound: CC[C@H](C)[C@@H](C(=O)N[C@@H]([C@@H](C)O)C(=O)N[C@@H](CC(C)C)C(=O)[C@]1(CO1)C)NC(=O)[C@H]([C@@H](C)CC)N(C)C(=O)C [epoxomicin]
How it was run: as §1

[5] = compound: CCn1c(C(=O)N(C2CC2)C2CC2)cc2c3c(ncn3C)c(Nc3cc(C)n(C)n3)nc21
How it was run: as §1

[6] = compound: CCn1cc(-c2ccnc3[nH]c(-c4cccc(CN(C)C)c4)cc23)c(-c2ccc(NC(=O)N(C)C)cc2)n1
How it was run: as §1

[7] = compound: CN(C)CC(=O)Nc1ccc2[nH]c(=O)c3ccccc3c2c1
How it was run: as §1

[8] = compound: CN(CCOC1=CC=C(C=C1)C[C@H]2C(=O)NC(=O)S2)C3=CC=CC=N3 (racemic) [rosiglitazone]
How it was run: as §1

[9] = compound: CN1C2=C(C3=C1C(=O)N(N=C3)CC4=CC(=CC=C4)N)SC(=C2)S(=O)C
How it was run: as §1

[10] = compound: CN1CCC(CNc2ccc3ncc(-c4cccc(OC(F)(F)F)c4)n3n2)CC1
How it was run: as §1

[11] = compound: CN1CCN(CCOc2cc(OC3CCOCC3)c3c(Nc4c(Cl)ccc5c4OCO5)ncnc3c2)CC1 [saracatinib]
How it was run: as §1

[12] = compound: CN1CCN(c2nc(C3=C(c4c[nH]c5ccccc45)C(=O)NC3=O)c3ccccc3n2)CC1 [sotrastaurin]
How it was run: as §1

[13] = compound: CN1CC[C@H](c2c(O)cc(O)c3c(=O)cc(-c4ccccc4Cl)oc23)[C@H](O)C1 [alvocidib]
How it was run: as §1

[14] = compound: CN1CCc2c(c3ccccc3n2Cc2ccc(C(=O)NO)cc2)C1 [Tubastatin A]
How it was run: as §1

[15] = compound: CNC(=O)C1=CC=CC=C1NC2=NC(=NC=C2Cl)NC3=C(C=C(C=C3)N4CCOCC4)OC
How it was run: as §1

[16] = compound: CNC(=O)c1ccc(Nc2ncc(C(F)(F)F)c(NCc3nccnc3N(C)S(C)(=O)=O)n2)cc1 [defactinib]
How it was run: as §1

[17] = compound: CNCc1ccc(-c2[nH]c3cc(F)cc4c3c2CCNC4=O)cc1 [rucaparib]
How it was run: as §1

[18] = compound: CNc1nc(-c2ccc3c(N)n[nH]c3c2)cc(N2C[C@@H](C(=O)NC3CCCCC3)CC[C@H]2C)n1
How it was run: as §1

[19] = compound: COC(=O)N[C@@H](C)CNc1nccc(-c2cn(C(C)C)nc2-c2cc(Cl)cc(NS(C)(=O)=O)c2F)n1 [encorafenib]
How it was run: as §1

[20] = compound: COC(=O)[C@H](CCSC)NC(=O)C1=C(C=C(C=C1)NC[C@H](CS)N)C2=CC=CC=C2
How it was run: as §1

Measured: log2 fold change

EXOC5 (UniProt O00471)
Chain of UniProt O00471 (O00471 whole entry, looked up): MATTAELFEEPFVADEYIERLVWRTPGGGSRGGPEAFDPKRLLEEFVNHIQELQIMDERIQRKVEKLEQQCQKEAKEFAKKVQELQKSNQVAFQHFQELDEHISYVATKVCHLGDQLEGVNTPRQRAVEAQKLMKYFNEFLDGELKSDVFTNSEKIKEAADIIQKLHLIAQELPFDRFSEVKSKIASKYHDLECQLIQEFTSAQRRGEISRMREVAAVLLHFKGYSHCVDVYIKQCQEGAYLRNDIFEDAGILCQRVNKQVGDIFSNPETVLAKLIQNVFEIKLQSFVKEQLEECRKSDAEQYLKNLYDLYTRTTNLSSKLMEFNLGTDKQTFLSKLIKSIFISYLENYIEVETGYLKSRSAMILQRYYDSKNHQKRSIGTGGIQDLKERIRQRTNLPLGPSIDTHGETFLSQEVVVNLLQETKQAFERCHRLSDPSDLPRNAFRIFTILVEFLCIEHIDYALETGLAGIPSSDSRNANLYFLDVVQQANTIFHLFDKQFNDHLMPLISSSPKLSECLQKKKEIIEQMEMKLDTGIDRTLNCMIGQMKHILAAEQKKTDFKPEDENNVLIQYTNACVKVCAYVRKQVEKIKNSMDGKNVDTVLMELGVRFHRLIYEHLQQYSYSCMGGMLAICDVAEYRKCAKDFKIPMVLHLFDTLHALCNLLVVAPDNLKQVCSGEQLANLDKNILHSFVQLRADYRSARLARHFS
inactive: [1] -0.236 | [3] 0.093 | [4] 0.041 | [5] -0.046 | [6] 0.022 | [7] 0.066 | [8] 0.044 | [9] 0.054 | [10] -0.215 | [11] -0.043 | [12] -0.209 | [13] -0.008 | [14] 0.015 | [15] 0.042 | [16] -0.064 | [17] 0.091 | [18] -0.06 | [19] 0.083 | [20] -0.071
active: [2] -0.596

FADS1, A0A0A0MR51
inactive: [1] 0.022 | [2] -0.148 | [3] 0.036 | [4] 0.024 | [5] 0.002 | [6] -0.002 | [7] -0.007 | [8] 0.017 | [9] -0.119 | [10] -0.041 | [11] 0.013 | [12] -0.061 | [13] -0.086 | [14] 0.15 | [15] 0.112 | [16] -0.022 | [17] 0.005 | [18] 0.027 | [19] 0.004 | [20] 0

EXOC2 (UniProt Q96KP1)
Chain of UniProt Q96KP1 (Q96KP1 whole entry, looked up): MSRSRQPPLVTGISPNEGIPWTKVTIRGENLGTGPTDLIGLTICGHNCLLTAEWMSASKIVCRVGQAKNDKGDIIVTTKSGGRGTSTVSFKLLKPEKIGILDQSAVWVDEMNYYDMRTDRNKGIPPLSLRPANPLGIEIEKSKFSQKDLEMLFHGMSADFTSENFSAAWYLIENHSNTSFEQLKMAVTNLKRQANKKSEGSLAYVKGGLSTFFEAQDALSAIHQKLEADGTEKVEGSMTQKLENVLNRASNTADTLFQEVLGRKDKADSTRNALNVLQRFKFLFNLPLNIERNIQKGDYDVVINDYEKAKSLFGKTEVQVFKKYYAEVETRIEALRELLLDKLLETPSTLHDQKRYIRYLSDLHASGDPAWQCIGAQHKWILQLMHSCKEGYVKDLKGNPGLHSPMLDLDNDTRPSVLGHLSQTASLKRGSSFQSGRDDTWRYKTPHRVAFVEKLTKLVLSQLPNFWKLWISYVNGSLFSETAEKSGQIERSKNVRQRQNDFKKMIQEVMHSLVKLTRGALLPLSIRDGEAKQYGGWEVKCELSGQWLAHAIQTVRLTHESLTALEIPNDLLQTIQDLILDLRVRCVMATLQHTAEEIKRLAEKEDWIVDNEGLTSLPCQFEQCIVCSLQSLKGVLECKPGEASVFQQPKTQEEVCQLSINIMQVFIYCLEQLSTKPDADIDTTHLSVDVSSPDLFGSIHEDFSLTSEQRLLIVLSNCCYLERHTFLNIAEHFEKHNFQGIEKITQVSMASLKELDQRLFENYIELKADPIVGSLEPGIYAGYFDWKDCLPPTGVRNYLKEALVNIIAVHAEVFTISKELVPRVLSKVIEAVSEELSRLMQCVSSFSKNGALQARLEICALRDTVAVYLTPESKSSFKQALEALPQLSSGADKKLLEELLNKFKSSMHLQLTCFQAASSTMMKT
inactive: [1] -0.13 | [2] -0.463 | [3] -0.041 | [4] 0 | [5] -0.089 | [6] 0.044 | [7] 0.058 | [8] 0.01 | [9] 0.123 | [11] -0.058 | [12] -0.214 | [13] -0.01 | [14] 0.044 | [15] 0.064 | [16] -0.096 | [17] 0.136 | [18] -0.004 | [19] 0.126 | [20] -0.085
active: [10] -0.386

EEF1D isoform 2 (UniProt P29692)
Chain of UniProt P29692 (P29692 whole entry, looked up): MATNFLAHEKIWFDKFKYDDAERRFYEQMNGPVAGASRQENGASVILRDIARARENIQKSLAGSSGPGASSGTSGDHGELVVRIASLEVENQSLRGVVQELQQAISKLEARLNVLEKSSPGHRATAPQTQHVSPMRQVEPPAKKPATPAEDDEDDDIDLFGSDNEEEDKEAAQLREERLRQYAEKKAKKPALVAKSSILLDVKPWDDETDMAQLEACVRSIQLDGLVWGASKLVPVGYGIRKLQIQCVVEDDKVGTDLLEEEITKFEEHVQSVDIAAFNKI
active: [2] -0.336
inactive: [1] -0.089 | [3] -0.001 | [4] 0.008 | [5] -0.031 | [6] 0.05 | [7] -0.022 | [8] 0.019 | [9] 0.015 | [10] -0.039 | [11] -0.04 | [12] -0.03 | [13] 0 | [14] 0.001 | [15] 0.107 | [16] -0.011 | [17] 0.053 | [18] 0.017 | [19] 0.078 | [20] -0.013

DNAJC7 (UniProt Q99615)
Chain of UniProt Q99615 (Q99615 whole entry, looked up): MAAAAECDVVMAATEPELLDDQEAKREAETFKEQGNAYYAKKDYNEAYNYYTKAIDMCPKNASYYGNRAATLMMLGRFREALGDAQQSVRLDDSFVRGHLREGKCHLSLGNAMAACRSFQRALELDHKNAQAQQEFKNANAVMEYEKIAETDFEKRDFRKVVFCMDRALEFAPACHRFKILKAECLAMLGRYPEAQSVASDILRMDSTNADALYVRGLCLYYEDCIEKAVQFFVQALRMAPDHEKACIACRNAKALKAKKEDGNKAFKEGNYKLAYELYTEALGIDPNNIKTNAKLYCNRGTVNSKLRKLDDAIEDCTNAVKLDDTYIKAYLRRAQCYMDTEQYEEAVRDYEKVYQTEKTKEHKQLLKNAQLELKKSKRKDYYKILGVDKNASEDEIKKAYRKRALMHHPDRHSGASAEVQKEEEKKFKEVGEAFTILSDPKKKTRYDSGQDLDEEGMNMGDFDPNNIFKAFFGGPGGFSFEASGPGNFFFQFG
inactive: [1] -0.079 | [3] 0.104 | [4] 0.073 | [5] -0.014 | [6] -0.025 | [7] 0.014 | [8] 0.017 | [9] -0.052 | [10] -0.142 | [11] 0.001 | [12] -0.05 | [13] -0.069 | [14] 0.002 | [15] 0.034 | [16] -0.072 | [17] -0.016 | [18] 0.056 | [19] 0.045 | [20] -0.003
active: [2] -0.266

ELOVL1 (UniProt Q9BW60)
Chain of UniProt Q9BW60 (Q9BW60 whole entry, looked up): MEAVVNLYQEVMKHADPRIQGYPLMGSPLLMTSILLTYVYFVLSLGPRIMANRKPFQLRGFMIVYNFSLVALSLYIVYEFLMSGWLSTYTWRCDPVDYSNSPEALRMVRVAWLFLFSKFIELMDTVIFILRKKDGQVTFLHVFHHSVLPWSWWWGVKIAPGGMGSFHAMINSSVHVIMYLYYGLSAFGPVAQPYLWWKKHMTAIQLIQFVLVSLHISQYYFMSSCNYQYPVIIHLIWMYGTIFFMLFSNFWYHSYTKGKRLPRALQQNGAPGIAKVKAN
inactive: [1] -0.217 | [2] -0.127 | [3] -0.011 | [4] 0.003 | [5] -0.044 | [6] 0.032 | [7] 0.116 | [8] 0.002 | [9] -0.068 | [11] 0.015 | [12] 0.037 | [13] -0.011 | [14] -0.015 | [15] -0.223 | [16] -0.029 | [17] 0.05 | [18] 0.017 | [19] -0.011 | [20] 0
active: [10] -0.691

Reference: the supplement of paper PMC10849652
